# According to PubChem BioAssay (EPA / NIEHS):
# Active and inactive are the calls of the source. The calls were made as follows: active = hit-call score of the fitted dose curve at least 0.9, where 1 is the maximum; inactive = score below 0.9.
# Assay: ATG_TAL_CIS: Attagene CIS-FACTORIAL HepG2 Assay for human TAL Basal Promoter (AID 2282966)
# Details: HepG2 Attagene cis-factorial TAL promoter reporter; actives raise or lower the signal
# Method: ATG_CIS is a cell-based, multiplexed-readout assay that uses HepG2, a human liver cell line, with measurements taken at 24 hours after chemical dosing in a 24-well plate.ATG_TAL_CIS is one of 52 assay component(s) measured or calculated from the ATG_CIS assay. It is designed to make measurements of mRNA induction, a form of inducible reporter, as detected with fluorescence intensity signals by Reverse transcription polymerase chain reaction (RT-PCR) and Capillary electrophoresis technology.Data from the assay component ATG_TAL_CIS was analyzed into 1 assay endpoint. This assay endpoint, ATG_TAL_CIS, was analyzed with bidirectional fitting relative to DMSO as the negative control and baseline of activity. Using a type of inducible reporter, measures of mRNA for gain or loss-of-signal activity can be used to understand the background control at the transcription factor-level as they relate to the gene . Furthermore, this assay endpoint can be referred to as a secondary readout, because this assay has produced multiple assay endpoints where this one serves a background control function. To generalize the intended target to other relatable targets, this assay endpoint is annotated to the background measurement intended target family, where the subfamily is internal marker.
# Human liver HepG2 cells are transiently transfected with multiple reporter transcription units (MRTUs) in 6-well plates using FuGene 6 reagent (Roche; 3 ml FuGene/1 mg DNA). The MRTU constructs are regulated by a cis-regulating element (promoter). […] A major difference between the CIS and TRANS system is that in CIS activities of endogenous TFs are measured, whereas the TRANS assay evaluates changes in activities of exogenous, chimeric NR-Gal4 proteins. […] At the end of 24 hour incubation, total RNA was isolated using TriZol reagent (Invitrogen). The isolated RNA is then reverse-transcribed using oligo(dT) primer and Mo-MLV reverse transcriptase (Invitrogen) with DNAse I (Ambion) treatment for 30 min. The one-tenth of the produced cDNA was amplified by PCR using Taq DNA polymerase (Invitrogen) and two reporter sequence-specific primers. The PCR products were fluorescently labeled by primer extension with 6-arboxyfluorescein (6-FAM) 5'-labeled reporter sequence-specific primer (2 min at 95 C, 20 s at 68 C and 10 min at 72 C) and these products were digested with 5U of HpaI (New England Biolabs) for 2h at 37 C. The fragments were purified using Qiaquick PCR columns (Qiagen), analyzed on an ABI 3130xL genetic analyzer (Applied Biosystems) with peak positions identified by using a set of X-rhodamine (ROX)-labeled MapMarker1000 molecular weight standards (BioVentures). The raw capillary electrophoresis data was processed using Attagraph software (Attagene).
row,Structure (SMILES),outcome
1,CC1(C)C(C(=O)OC(C#N)c2cccc(Oc3ccccc3)c2)C1(C)C (stereo not given),inactive
2,CCCC(=NOCC)C1=C(O)CC(CC(C)SCC)CC1=O (stereo not given),inactive
3,O=C(O)c1c(Cl)ccc2cc(Cl)cnc12,inactive
4,CC(C)=CC1C(C(=O)OCc2coc(Cc3ccccc3)c2)C1(C)C (stereo not given),inactive
5,COCC(=O)N(c1c(C)cccc1C)C(C)C(=O)OC (stereo not given),inactive
6,COC(=O)N(C(=O)N1CO[C@@]2(C(=O)OC)Cc3cc(Cl)ccc3C2=N1)c1ccc(OC(F)(F)F)cc1,inactive
7,C=C(C)CN(CC)c1c([N+](=O)[O-])cc(C(F)(F)F)cc1[N+](=O)[O-],inactive
8,CS(=O)(=O)c1cc(C(F)(F)F)ccc1C(=O)c1cnoc1C1CC1,inactive
9,CC(C)Oc1cccc(NC(=O)c2ccccc2C(F)(F)F)c1,inactive
10,CN/C(=N\[N+](=O)[O-])NCc1cnc(Cl)s1,inactive
11,CCOc1nc(F)cc2nc(S(=O)(=O)Nc3c(Cl)cccc3Cl)nn12,inactive
12,COC(=O)c1c(C(F)F)nc(C(F)(F)F)c(C2=NCCS2)c1CC(C)C,inactive
13,Cc1cnc(C2=NC(C)(C(C)C)C(=O)N2)c(C(=O)O)c1 (stereo not given),inactive
14,CCCCOCN(C(=O)CCl)c1c(CC)cccc1CC,inactive
15,COCc1cnc(C2=NC(C)(C(C)C)C(=O)N2)c(C(=O)O)c1 (stereo not given),inactive
16,Nc1c(Cl)c(F)nc(OCC(=O)O)c1Cl,inactive
17,N#Cc1c(Cl)cccc1Cl,inactive
18,N#Cc1c[nH]cc1-c1cccc2c1OC(F)(F)O2,inactive
19,CCCN(CC)CC1COC2(CCC(C(C)(C)C)CC2)O1 (stereo not given),inactive
20,CNC(=O)N(C)c1nnc(C(C)(C)C)s1,inactive

row,Structure (SMILES),outcome
1,O=c1n(Cl)c(=O)n(Cl)c(=O)n1Cl,inactive
2,O=P(O)(O)CCCl,inactive
3,OC(c1ccc(Cl)cc1)(c1ccc(Cl)cc1)C(Cl)(Cl)Cl,inactive
4,COc1cc(Cl)c(OC)cc1Cl,inactive
5,CCNP(=S)(OC)O/C(C)=C/C(=O)OC(C)C (stereo not given),inactive
6,Cc1ccc(N=CN(C)C=Nc2ccc(C)cc2C)c(C)c1,inactive
7,Clc1cccc(C(Cl)(Cl)Cl)n1,inactive
8,CC(C)(C)C(=O)C(Oc1ccc(Cl)cc1)n1cncn1 (stereo not given),inactive
9,Nc1cnn(-c2ccccc2)c(=O)c1Cl,inactive
10,Cc1c(COC(=O)[C@@H]2[C@H](/C=C(\Cl)C(F)(F)F)C2(C)C)cccc1-c1ccccc1,inactive
11,CCN(CC)C(=O)C(C)Oc1cccc2ccccc12 (stereo not given),inactive
12,CC(C)NC(=O)N1CC(=O)N(c2cc(Cl)cc(Cl)c2)C1=O,inactive
13,CC(C)Nc1nc(Cl)nc(NC(C)C)n1,inactive
14,Nc1c(Cl)c(Cl)nc(C(=O)O)c1Cl,inactive
15,CCOC(=O)C(C)OC(=O)c1cc(Oc2ccc(C(F)(F)F)cc2Cl)ccc1[N+](=O)[O-] (stereo not given),inactive
16,N#CN=C1SCCN1Cc1ccc(Cl)nc1,inactive
17,COC(=O)NS(=O)(=O)c1ccc(N)cc1,inactive
18,CC1(C)C(C=C(Cl)Cl)C1C(=O)OC(C#N)c1cccc(Oc2ccccc2)c1 (stereo not given),inactive
19,CC1(C)CON(Cc2ccccc2Cl)C1=O,inactive
20,CC(C)N1C(=O)N(c2ccccc2)CSC1=NC(C)(C)C,inactive
